Source: PubChem BioAssay AID1159580 (chemical genetic matrix, 2015)
The campaign covered roughly 5,500 compounds. About 2,000 (36%) were called active. Inconclusive results (about 18%) are left out. Cut-off read from the data, not from the text of the source: active = normalized growth mostly below about 0.91 (no sharp cut-off); inconclusive = no clear call, values can overlap the other calls; inactive = mostly above about 0.92. Some of the results follow. *1 amine or outer side, *2 acyl side, *3 side chain or, on linkers, in order; H or OH if unused. Where a SMILES comes first, the peptide text is derived from it. Bridges are numbered along the chain shown (N, C = ends). [ ]: non-standard residue; d: D form. The star is where a group is joined. ξ: configuration not given here. ΔAla(E,3-NHCONH2) = NC(=O)N/C=C(/N)C(=O)O; X2 = NC1=NCCC(C(N[*:1])C(=O)[*:2])N1; ξβ3hOrn = NCCCC(N)CC(=O)*; Dap = NC[CH](N)C(=O)O

Experiment: chemical genetic growth profiling, strain panel (AID 1159580);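 note: tested at 20 µM; growth read once vehicle control cultures reached saturation at 30 °C; 1 = growth at the plate median or of vehicle wells; lower values mean less growth of the strain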
Conditions: growth OD

Measured: normalized growth

NCCCC(N)CC(=O)NCC1NC(=O)C(CO)NC(=O)C(N)CNC(=O)C(C2CCN=C(N)N2)NC(=O)/C(=C\NC(N)=O)NC1=O (stereo not drawn) (H-[Dap]S[Dap](ξβ3hOrn)[ΔAla(E,3-NHCONH2)][X2]; lactam 1-C; configuration not given here)
inactive: S. cerevisiae deletion strains, locus YJR066W, strain TOR1, active compounds read low 0.98 | S. cerevisiae deletion strains, locus YKL009W, strain mrt4, active compounds read low 1.03 | S. cerevisiae deletion strains, locus YKL068W, active compounds read low 1.01 | S. cerevisiae deletion strains, locus YKL085W, strain MDH1 (second series), active compounds read low 1 | S. cerevisiae deletion strains, locus YKL085W, strain MDH1, active compounds read low 1 | S. cerevisiae deletion strains, locus YKL160W, strain elf1, active compounds read low 1.02 | S. cerevisiae deletion strains, locus YKR001C, strain vps1, active compounds read low 1.01 | S. cerevisiae deletion strains, locus YKR026C, strain gcn3, active compounds read low 1.01 | S. cerevisiae deletion strains, locus YKR091W, strain srl3, active compounds read low 1 | S. cerevisiae deletion strains, locus YLL001W, strain dnm1, active compounds read low 1.04 | S. cerevisiae deletion strains, locus YLL026W, active compounds read low 1.04 | S. cerevisiae deletion strains, locus YLL041C, strain sdh2, active compounds read low 1.02 | S. cerevisiae deletion strains, locus YLR027C, strain aat2, active compounds read low 1.05 | S. cerevisiae deletion strains, locus YLR039C, strain RIC1, active compounds read low 1.01 | S. cerevisiae deletion strains, locus YLR058C, strain SHM2, active compounds read low 1.01 | S. cerevisiae deletion strains, locus YLR102C, strain apc9, active compounds read low 1.02 | S. cerevisiae deletion strains, locus YLR113W, strain HOG1, active compounds read low 1.05 | S. cerevisiae deletion strains, locus YLR221C, strain rsa3, active compounds read low 0.993 | S. cerevisiae deletion strains, locus YLR258W, strain gsy2, active compounds read low 1 | S. cerevisiae deletion strains, locus YLR262C, strain YPT6 (second series), active compounds read low 1.03 | S. cerevisiae deletion strains, locus YLR262C, strain YPT6, active compounds read low 1.04 | S. cerevisiae deletion strains, locus YLR268W, strain sec22, active compounds read low 1.03 | S. cerevisiae deletion strains, locus YLR320W, strain mms22, active compounds read low 0.989 | S. cerevisiae deletion strains, locus YLR330W, strain CHS5, active compounds read low 1 | S. cerevisiae deletion strains, locus YLR342W, strain FKS1 (second series), active compounds read low 1.01 | S. cerevisiae deletion strains, locus YLR342W, strain FKS1, active compounds read low 1.03 | S. cerevisiae deletion strains, locus YLR357W, strain rsc2, active compounds read low 1 | S. cerevisiae deletion strains, locus YLR370C, strain arc18, active compounds read low 1.04 | S. cerevisiae deletion strains, locus YLR371W, strain rom2, active compounds read low 0.999 | S. cerevisiae deletion strains, locus YLR384C, strain iki3, active compounds read low 1.02 | S. cerevisiae deletion strains, locus YLR418C, strain cdc73, active compounds read low 0.995 | S. cerevisiae deletion strains, locus YML016C, strain PPZ1, active compounds read low 1 | S. cerevisiae deletion strains, locus YML032C, strain rad52, active compounds read low 1.02 | S. cerevisiae deletion strains, locus YML120C, strain ndi1, active compounds read low 1.05 | S. cerevisiae deletion strains, locus YML124C, strain tub3, active compounds read low 1.01 | S. cerevisiae deletion strains, locus YMR058W, strain fet3, active compounds read low 1.03 | S. cerevisiae deletion strains, locus YMR078C, strain ctf18, active compounds read low 1.03 | S. cerevisiae deletion strains, locus YMR125W, strain sto1, active compounds read low 0.993 | S. cerevisiae deletion strains, locus YMR129W, active compounds read low 1.02 | S. cerevisiae deletion strains, locus YMR205C, strain PFK2, active compounds read low 1.04 | S. cerevisiae deletion strains, locus YMR223W, strain ubp8, active compounds read low 1.03 | S. cerevisiae deletion strains, locus YMR231W, strain pep5, active compounds read low 1 | S. cerevisiae deletion strains, locus YMR263W, strain SAP30, active compounds read low 1 | S. cerevisiae deletion strains, locus YMR307W, strain GAS1, active compounds read low 1.06 | S. cerevisiae deletion strains, locus YNL067W, strain RPL9B, active compounds read low 1.01 | S. cerevisiae deletion strains, locus YNL071W, strain lat1, active compounds read low 0.994 | S. cerevisiae deletion strains, locus YNL183C, strain NPR1, active compounds read low 0.988 | S. cerevisiae deletion strains, locus YNL209W, strain ssb2, active compounds read low 0.998 | S. cerevisiae deletion strains, locus YNL233W, strain BNI4, active compounds read low 0.974 | S. cerevisiae deletion strains, locus YNL248C, strain rpa49, active compounds read low 0.98 | S. cerevisiae deletion strains, locus YNL250W, strain rad50, active compounds read low 1.02 | S. cerevisiae deletion strains, locus YNL271C, strain bni1, active compounds read low 1.03 | S. cerevisiae deletion strains, locus YNL298W, strain CLA4, active compounds read low 1.03 | S. cerevisiae deletion strains, locus YNL307C, strain MCK1, active compounds read low 1.03 | S. cerevisiae deletion strains, locus YNL322C, strain KRE1 (second series), active compounds read low 1.02 | S. cerevisiae deletion strains, locus YNL322C, strain KRE1, active compounds read low 1 | S. cerevisiae deletion strains, locus YNR049C, strain mso1, active compounds read low 1.01 | S. cerevisiae deletion strains, locus YNR052C, strain pop2, active compounds read low 1.01 | S. cerevisiae deletion strains, locus YOL012C, strain htz1 2.02 | S. cerevisiae deletion strains, locus YOL147C, strain pex11, active compounds read low 1.01 | S. cerevisiae deletion strains, locus YOR001W, strain rrp6, active compounds read low 1.03 | S. cerevisiae deletion strains, locus YOR061W, strain CKA2, active compounds read low 1.01 | S. cerevisiae deletion strains, locus YOR069W, strain VPS5, active compounds read low 1 | S. cerevisiae deletion strains, locus YOR070C, strain gyp1, active compounds read low 0.994 | S. cerevisiae deletion strains, locus YOR080W, strain dia2, active compounds read low 1.03 | S. cerevisiae deletion strains, locus YOR083W, strain WHI5, active compounds read low 1.02 | S. cerevisiae deletion strains, locus YOR106W, strain vam3, active compounds read low 1.04 | S. cerevisiae deletion strains, locus YOR136W, strain idh2, active compounds read low 1.01 | S. cerevisiae deletion strains, locus YOR144C, strain elg1, active compounds read low 1.02 | S. cerevisiae deletion strains, locus YOR184W, strain ser1, active compounds read low 1.02 | S. cerevisiae deletion strains, locus YOR231W, strain MKK1, active compounds read low 1.03 | S. cerevisiae deletion strains, locus YOR265W, strain rbl2, active compounds read low 1.02 | S. cerevisiae deletion strains, locus YOR270C, strain vph1, active compounds read low 1.09 | S. cerevisiae deletion strains, locus YOR290C, strain snf2, active compounds read low 0.981 | S. cerevisiae deletion strains, locus YOR316C, strain cot1, active compounds read low 1.05 | S. cerevisiae deletion strains, locus YPL051W, strain arl3, active compounds read low 1.01 | S. cerevisiae deletion strains, locus YPL055C, strain LGE1, active compounds read low 1.03 | S. cerevisiae deletion strains, locus YPL078C, strain atp4, active compounds read low 1.06 | S. cerevisiae deletion strains, locus YPL106C, strain sse1, active compounds read low 0.997 | S. cerevisiae deletion strains, locus YPL240C, strain hsp82, active compounds read low 1.01 | S. cerevisiae deletion strains, locus YPL256C, strain CLN2, active compounds read low 1.04 | S. cerevisiae deletion strains, locus YPR119W, strain clb2, active compounds read low 1 | S. cerevisiae deletion strains, locus YPR141C, strain kar3, active compounds read low 1.01 | S. cerevisiae deletion strains, locus YPR163C, strain tif3, active compounds read low 1.02 | S. cerevisiae deletion strains, locus YPR167C, strain met16, active compounds read low 1.01 | S. cerevisiae deletion strains, strain wtn01, active compounds read low 1.04 | S. cerevisiae strains, strain wild type, active compounds read low 1
